Screening data from PubChem.
A selection: hits, their analogues and other compounds. The true share with any hit is near 1.2%.
NSD2 HMT inh = inhibitors of human histone methyltransferase NSD2; NSD2 peptide methylation, AlphaScreen, 120 min; inhibition, % at 12.5 µM; O96028; 0.54% of 310,000 active; in the data active means inhibition above about 50%
Target sequence (O96028 whole entry, looked up): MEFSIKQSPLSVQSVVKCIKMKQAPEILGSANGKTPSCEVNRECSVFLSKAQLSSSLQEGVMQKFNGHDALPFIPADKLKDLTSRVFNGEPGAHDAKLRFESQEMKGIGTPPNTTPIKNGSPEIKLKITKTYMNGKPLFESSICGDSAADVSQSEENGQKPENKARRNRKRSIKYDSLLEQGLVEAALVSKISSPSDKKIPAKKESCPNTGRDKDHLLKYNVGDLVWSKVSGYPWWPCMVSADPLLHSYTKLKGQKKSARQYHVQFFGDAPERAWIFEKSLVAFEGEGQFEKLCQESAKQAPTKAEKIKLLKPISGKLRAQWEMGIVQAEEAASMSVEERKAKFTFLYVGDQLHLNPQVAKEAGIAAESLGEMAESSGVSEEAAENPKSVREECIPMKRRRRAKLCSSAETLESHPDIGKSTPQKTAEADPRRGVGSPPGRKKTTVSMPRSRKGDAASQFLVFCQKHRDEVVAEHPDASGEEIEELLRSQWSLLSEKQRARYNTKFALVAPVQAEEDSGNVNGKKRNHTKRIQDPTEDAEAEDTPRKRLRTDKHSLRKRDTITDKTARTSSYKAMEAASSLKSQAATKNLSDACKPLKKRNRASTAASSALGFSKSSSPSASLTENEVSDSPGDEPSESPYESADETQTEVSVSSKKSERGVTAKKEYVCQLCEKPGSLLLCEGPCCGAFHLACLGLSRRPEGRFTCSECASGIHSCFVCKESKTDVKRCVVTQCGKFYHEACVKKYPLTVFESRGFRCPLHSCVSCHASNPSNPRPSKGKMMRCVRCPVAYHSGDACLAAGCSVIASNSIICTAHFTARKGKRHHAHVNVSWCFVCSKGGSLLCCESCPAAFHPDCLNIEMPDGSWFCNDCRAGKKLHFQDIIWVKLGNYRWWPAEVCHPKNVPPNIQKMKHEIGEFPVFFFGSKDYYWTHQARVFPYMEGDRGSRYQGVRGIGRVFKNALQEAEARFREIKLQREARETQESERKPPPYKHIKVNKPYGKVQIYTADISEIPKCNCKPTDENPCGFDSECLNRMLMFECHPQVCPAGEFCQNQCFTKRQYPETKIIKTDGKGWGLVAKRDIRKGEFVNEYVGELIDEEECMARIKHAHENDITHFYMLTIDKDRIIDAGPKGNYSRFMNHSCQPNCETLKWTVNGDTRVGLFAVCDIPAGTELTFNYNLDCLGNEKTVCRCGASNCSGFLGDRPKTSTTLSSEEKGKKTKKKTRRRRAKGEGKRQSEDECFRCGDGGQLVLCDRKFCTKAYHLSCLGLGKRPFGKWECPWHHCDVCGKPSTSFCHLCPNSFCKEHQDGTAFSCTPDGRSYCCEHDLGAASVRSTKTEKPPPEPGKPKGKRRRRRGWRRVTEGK
PglD inh = PglD (C. jejuni) enzyme inhibition. purified PglD enzyme, DTNB colorimetric CoA detection. inhibition, % at 12.5 µM. 0.098% of 360,000 active. AID 602405; in the data active means inhibition above about 16%, passing the limit was not always enough
miR122 inh = blocks miR-122 activity in Huh7 sensor cells; activation (reporter increase), % at 12.5 µM; 0.3% of 340,000 active; Huh7 miR-122 Renilla luciferase sensor, 48 h; neutral wells = 0, positive control = 100; AID 602342;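 active means mean replicate activation score at least 90 and every replicate individually at or above 90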;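 further: higher luciferase means less miR-122 activity so hits act as miR-122 inhibitors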
Statin myotox sup = protects C2C12 myotubes from simvastatin toxicity. ATP luminescence, 48 h; scaled: DMSO 0, geranylgeraniol control 100. rescue of ATP level, % at 7.49 µM. 0.78% of 330,000 active;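 active means mean ATP rescue above about 67%, or every replicate alone reaching that limit, limit read from the data, passing the limit was not always enough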;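 further: myotubes were challenged with 10 µM simvastatin during compound exposure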
AlphaScreen art = counter-screen for NSD2 inhibitors: AlphaScreen artifacts; shares compounds with NSD2 HMT inh; AlphaScreen artifact counterscreen, preloaded methylated H4 peptide; AC35, µM (highest dose often 10 µM), without a hit: at the highest dose activity change, negative = signal loss; 9.4% of 1,500 active; AID 1053174; call rule not given here
Active calls of the source: *; · = no result shown; [ ] = another dose, or the depositor's remark.

SMILES | NSD2 HMT inh | PglD inh | miR122 inh | Statin myotox sup | AlphaScreen art
COC1=CC(=O)c2nc(Cl)ccc2C1=O | 127* | · | · | · | -2%
CC1(C)CC(N=C2C=CC3=NC45CCCCC4CC4=C(CCCC4)N5C3=C2)CC(C)(C)N1 (configuration not stated) | 64* | · | · | · | -6%
C/[N+]([O-])=C1\Cc2ccccc2C1=O | 61* | 0 | 3 | · | 0%
Cc1ccccc1-c1cnc2c(c1)C(=O)N([C@@H](C)CO)C[C@H](C)[C@@H](CN(C)C(=O)CC1CC1)O2 | · | · | 23[16.7 µM] | -5 | ·
Cc1c(Br)c(=O)oc2c(Br)c(O)c(O)cc12 | 111* | · | · | · | -15%
N#Cc1c(Cl)nc2c(c1C#N)CCCC2 | 61* | · | · | · | 1%
COc1cc(C(=O)OCC(=O)NCc2ccco2)cc(OC)c1OC | 0 | 9 | -5 | 3 | ·
COc1ccc(NC(=O)Nc2ccc3c(c2)CC(=O)N([C@H](C)CO)C[C@@H](C)[C@@H](CN(C)C(=O)NC(C)C)O3)cc1 | · | 3 | -5[16.7 µM] | -26 | ·
Cc1nc2ccc(S(=O)(=O)N3CCCCC3)cc2s1 | 51* | 3 | 2 | -2 | -1%
c1coc(CN2CNc3nc4ccccc4n3C2)c1 | -3 | · | · | · | ·
O=C1c2cccc(Cl)c2C(=O)c2c1cccc2N1CCCC1 | 74* | -5 | 2 | -19 | 1.1µM*
Cc1cccc2c(=O)c(C(=O)NCCc3ccccc3)c[nH]c12 | -2 | 0 | 0 | -4 | ·
COc1ccc(C(C[N+](=O)[O-])c2c(C)[nH]n(-c3ccccc3)c2=O)cc1 (configuration not stated) | 92* | -2 | · | 2 | -3%
NC(=NCc1ccco1)NC(=O)c1ccccc1 | 4 | -1 | 0 | -3 | ·
CC(C)C[C@@H](CO)N(Cc1ccccc1)S(=O)(=O)N(Cc1ccccc1)[C@@H](CO)CC(C)C | · | 0 | 6 | -4 | ·
O=[N+]([O-])c1cc2ncccc2c2ncccc12 | 56* | -8 | 8 | -6 | -6%
NC(=NCc1ccc2c(c1)OCO2)NC(=O)c1ccccc1 | 88* | · | · | · | 0%
CC(C)(C)C(=O)NC1CC2CCCC(C1)N2C(=O)Nc1ccc(Cl)cc1 (configuration not stated) | 56* | 8 | 1 | -3 | 5%
O=C(/C=C/c1ccc(OCCCF)cc1)N1CCN(Cc2ccccc2)CC1 | 70* | · | -9 | 7 | -2%
COc1cc(OC)c(C(=O)OC(C)C(=O)NCc2ccc3c(c2)OCO3)cc1OC (configuration not stated) | 76* | -2 | · | 10 | -4%
CC(=O)N1[C@H](C)C=C[C@]1(Cc1ccccc1)C(=O)O | · | -2 | 5 | -1 | ·
CC(=O)NCCc1nc2ccccc2n1Cc1ccc(C)cc1 | · | -7 | -5 | 10 | ·
NS(=O)(=O)c1ccc(N/N=C/c2ccc(O)cc2O)c([N+](=O)[O-])c1 | 18 | 0 | -16 | 14 | ·
Cc1c(C(=O)N2CCN(c3ccc(F)cc3)CC2)sc2ncnc(N3CCN(c4ccccn4)CC3)c12 | 59* | 0 | -7 | -54 | -6%
Cc1ccc(S(=O)(=O)N[C@@H]2C=C[C@@H](CC(=O)N3CCN(c4ccccc4)CC3)O[C@@H]2CO)cc1 | · | -2 | · | 3 | ·
SMILES | NSD2 HMT inh | PglD inh | miR122 inh | Statin myotox sup | AlphaScreen art
Cc1ccc(S(=O)(=O)N2CCOCC2)cc1NC(=O)CSc1ccccn1 | 52* | 10 | 7 | 0 | -2%
Cc1ccc(NC(=O)C[n+]2ccn(C3=C([O-])c4ccccc4C3=O)c2)cc1 | 89* | · | · | · | -4%
Cc1cc(/C=N/NC(=O)c2cccc(N(C)C)c2)c(C)n1-c1cc(C(=O)O)cc(C(=O)O)c1 | 55* | · | -3 | -4 | -4%
CN(C)CCSc1nc(N)c2c3c(sc2n1)CN(C)CC3 | 27 | -9 | 0 | 14 | ·
CCNC(=O)C1CCCN(C(=O)c2ccccc2OC(F)(F)F)CC1 (configuration not stated) | 60* | 1 | · | 16 | -3%
Cc1cnc(C2OCCO2)c2cccc(N)c12 | 156* | 0 | -14 | 2 | 0%
CCc1ccc(-c2cc(C)no2)cc1S(=O)(=O)N1CCN(c2ccc(F)cc2)CC1 | 50* | · | 1 | -8 | -5%
O=C(C[C@@H]1CC[C@H]2[C@@H](COC[C@@H](O)CN2Cc2cc(F)ccc2F)O1)NCc1ccccc1 | · | -2 | 8[16.7 µM] | 8 | ·
O=C(CN1CCOCC1)N1CC[C@@H]2[C@H](CO)Nc3ccc(-c4ccccc4)cc3[C@@H]21 | · | 0 | 6[16.7 µM] | 5 | ·
CCS(=O)(=O)N[C@@H]1C=C[C@H](CC(=O)NC2Cc3ccccc3C2)O[C@H]1CO | · | 2 | 3[16.7 µM] | 10 | ·
COCC(C)OC(=O)/C(C#N)=C\c1coc2ccc(C)cc2c1=O (configuration not stated) | 50* | · | · | · | -4%
O=C(N[C@H]1CC[C@@H](CCn2cc(C3(O)CCCC3)nn2)O[C@@H]1CO)c1ccccc1F | · | 2 | 14[16.7 µM] | -20 | ·
O=C(NCCN1CCCCC1)/C(=C/c1ccco1)NC(=O)c1ccccc1 | 79* | 2 | -3 | 1 | -2%
Cc1cc(SCC(=O)Nc2cccnc2Cl)nc2ccccc12 | 65* | 1 | -5 | 1 | -4%
COc1ccc(CCNC(=O)C2CCN(C(=O)c3ccccc3C)CC2)cc1 | 51* | 1 | -2 | 4 | -2%
CCN1/C(=C/c2ccc3cc(C)cc(C)c3[n+]2CC)Sc2cc(C)ccc21 | 113* | -3 | -1 | -74 | 9.7µM*
Cc1ccc(S(=O)(=O)NC(C(=O)N2CCN(S(=O)(=O)c3cccc(F)c3)CC2)C(C)C)cc1 (configuration not stated) | 94* | 7 | · | -4 | 4%
Cc1[nH]n(-c2ccccc2)c(=O)c1/C=N/NC(=O)c1cccc([N+](=O)[O-])c1 | -2 | 6 | 9 | -5 | ·
C[C@@H]1CN([C@H](C)CO)C(=O)c2cc(-c3ccc(F)cc3)cnc2O[C@H]1CN(C)C(=O)C1CCC1 | · | 0 | 1[16.7 µM] | 7 | ·
CC(C)(C)c1ccc(NC(=S)NCCc2ccccn2)cc1 | 2 | · | · | · | ·
COc1cccc(S(=O)(=O)Nc2ccc3c(c2)C(=O)N(C)C[C@@H](OC)[C@@H](C)CN(C(=O)Cc2cccnc2)[C@@H](C)CO3)c1 | · | -1 | · | 7 | ·
CCCC(=O)Nc1ccc2c(c1)C(=O)N(C)C[C@@H](OC)[C@H](C)CN(C(=O)c1ccccn1)[C@@H](C)CO2 | · | 1 | · | -8 | ·
O=C(C[C@@H]1C[C@H]2c3cc(NC(=O)C4CCC4)ccc3O[C@H]2[C@@H](CO)O1)NCCc1ccccc1 | · | 2 | -2[16.7 µM] | -1 | ·
C[C@@H]1CCCCO[C@@H](CN(C)C(=O)Nc2ccc(C(F)(F)F)cc2)[C@@H](C)CN([C@H](C)CO)C(=O)c2cc(NC(=O)Nc3ccc(C(F)(F)F)cc3)ccc2O1 | · | -6 | 49[16.7 µM] | · | ·
COC(=O)c1cccc(OCC(O)Cn2cnc3cc(C)c(C)cc32)c1 (configuration not stated) | 2 | -5 | -10 | 2 | ·
COc1ccc2c(c1)Cc1sc(NC(C)=O)nc1-2 | 95* | -1 | 13 | 6 | -5%
CN1CCCCc2c1nc1ccccc1c2N (tested in a mixture with another compound) | 83* | 5 | 15 | 4 | 1%
Cc1sc2nc3c4ccccc4c(NCc4ccco4)nn3c(=O)c2c1C | 0 | 4 | 1 | · | ·
Cc1ccc(CNC(=O)c2cc(C)nn2-c2ccccc2)cc1 | · | · | -5 | 14 | ·
CNC(=O)COC(=O)/C=C/c1cccs1 | 79* | -2 | -6 | 1 | -5%
